12-LOX inh = Primary qHTS assay for inhibitors of human arachidonate 12S-lipoxygenase (ALOX12): Round 2 | actives 1.1% (n = 580,000) | Potency, µM (doses to about 108 µM), without a hit: top-dose activity change, negative = inhibition, most hits filed as inhibitors | purified 12hLO, xylenol orange hydroperoxide absorbance; note: potency is the fitted concentration of half-maximal effect; % is set by controls: 0 for no effect and ±100 for the full control effect
Target sequence (P18054 whole entry, looked up): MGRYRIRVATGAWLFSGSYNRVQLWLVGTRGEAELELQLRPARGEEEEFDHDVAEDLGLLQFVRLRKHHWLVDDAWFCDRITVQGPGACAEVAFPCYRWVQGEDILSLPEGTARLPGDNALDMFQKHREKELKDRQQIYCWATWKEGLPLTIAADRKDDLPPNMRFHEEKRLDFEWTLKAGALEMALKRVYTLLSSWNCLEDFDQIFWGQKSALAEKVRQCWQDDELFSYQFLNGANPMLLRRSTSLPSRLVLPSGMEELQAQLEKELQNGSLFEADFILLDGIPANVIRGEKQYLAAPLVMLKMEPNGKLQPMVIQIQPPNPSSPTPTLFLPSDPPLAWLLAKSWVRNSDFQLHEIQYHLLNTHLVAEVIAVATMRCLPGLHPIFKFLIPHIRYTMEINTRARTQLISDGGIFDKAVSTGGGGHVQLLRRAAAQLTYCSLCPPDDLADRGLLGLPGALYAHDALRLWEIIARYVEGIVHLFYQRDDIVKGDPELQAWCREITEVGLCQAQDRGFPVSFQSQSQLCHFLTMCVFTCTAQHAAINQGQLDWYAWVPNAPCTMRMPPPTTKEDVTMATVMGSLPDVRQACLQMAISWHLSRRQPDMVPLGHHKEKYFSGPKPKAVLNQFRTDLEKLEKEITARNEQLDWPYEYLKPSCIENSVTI
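Purified human 12hLO (150 nM final) in 25 mM Hepes, 0.01% Triton X-100, pH 7.0 was preincubated 15 min at room temperature with compound. Then 40 uM arachidonic acid was added, 30 min. Hydroperoxide was read by Fe-XO absorbance ratio 573/405 nm.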
p53 reactivator = qHTS assay for re-activators of p53 using a Luc reporter; H1299 p53-A138V BP100-luciferase reporter, luminescence, 24 h; Potency, µM (highest dose often 92.2 µM), inactives show at the top dose activity change, positive = activation, usual class: activators; AID 504706, 2011; actives 0.063% (n = 320,000); note: potency is the fitted concentration of half-maximal effect; % of control where 0% means no effect; nearly all actives have a fitted effect of over 45% in size
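H1299 (p53-null), stable ts p53-A138V + BP100-Luc; 1000 cells/well, Opti-MEM/10% FBS; cpd 4 pt, 1:5; 24 h, 37 deg C, 5% CO2; detection reagent 10 min RT; luminescence.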
PINK1 expr mod = A Quantitative High throughput Screen to Identify Chemical Modulators of PINK1 Expression; PINK1 immunofluorescence, high-content cytometry, 24 h; Potency, µM (highest dose often 76.6 µM), for the others: top-dose activation (PINK1 increase), most hits filed as activators; actives 0.2% (n = 410,000); AID 624263, 2012; active = well fitted activation curve with a large enough effect; inconclusive = small, poorly fitted or top-dose-only effect; cell line not stated here; note: potency is the fitted concentration of half-maximal effect; % of control where 0% means no effect; nearly all actives have a fitted effect of over 65% in size
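Stable cell line, 250 cells/well, 12 h attachment; compounds pinned at 5 concentrations, 24 h; CCCP control. Fixed with nuclear dye, primary antibodies 12 h at 10 degrees C, secondary plus cell stain; laser-scanning cytometer read.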
CCT modulator = High-Throughput Screening for Modulators of Cytosolic Chaperonin Activity | purified chaperonin ATPase assay, HTRF ADP detection, 30 min | actives 0.3% (n = 360,000) | activity change, % (no concentration beside the values), hits read low; in the data active = activity change below about -30%; note: % is set by controls: 0 for no effect and ±100 for the full control effect
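TRiC (40 or 20 nM final, by batch activity) in 30 mM Tris pH 7.4, 100 mM KCl, 5 mM MgCl2, 1 mM DTT was treated with compound at 76 uM single dose, then 10 uM ATP, 30 min at 37 °C. ADP was read by HTRF Transcreener.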
S-ASM inh = Inhibitors of Secretory Acid Sphingomyelinase (S-ASM): qHTS | placental ASM, HMU-PC fluorogenic substrate, 60 min | actives 0.006% (n = 340,000) | AID 504937, 2011 | Potency, µM (doses to about 57.5 µM), for the others: at the top dose activity change, negative = inhibition, most hits filed as inhibitors; note: potency is the fitted concentration of half-maximal effect
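HMU-PC0 cleavage (9 uM final) by human placental ASM, 60 min at 37 °C following 10 min compound exposure at RT; stopped at pH 10, fluorescence Ex 386/Em 447 nm.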
MmCpn inh = Inhibitors of TCP-1 ring complex (TRiC) of Methanococcus maripaludis (MmCpn): qHTS. purified Mm-Cpn ATPase, ADP Transcreener TR-FRET. actives 0.031% (n = 330,000). Potency, µM (top dose mostly 76.9 µM), for inactives: top-dose activity, negative = inhibition, actives largely listed as inhibitors. AID 504842, 2011; note: potency is the fitted concentration of half-maximal effect; % is set by controls: 0 for no effect and ±100 for the full control effect; nearly all actives have a fitted effect of over 80% in size
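Eu-cryptate anti-ADP/ADP-d2 competition gives a ratio inversely related to ADP. Enzyme at 25 nM was pre-exposed to compound for 10 min, then given 10 uM ATP for 30 min, 37°C throughout.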
* marks the source's active call; other numbers are inactive results; [ ] = another dose, or the depositor's remark. This is a sample that favours compounds with a hit; in the whole collection about 1.4% have one here. Unless noted, calls come from the whole dose curve; as a rule, active = well fitted curve in the direction sought with a large enough effect; inconclusive = small, poorly fitted or top-dose-only effect, or another doubt; inactive = no such curve, though single readings can be large; an effect the other way counts as inactive or inconclusive.

`Cc1ccc(-c2nc(NCCN3CCOCC3)c3ccccc3n2)cc1` gave 12-LOX inh 2%, p53 reactivator -1%, PINK1 expr mod -2%[38.3 µM], CCT modulator -2, S-ASM inh 6% and MmCpn inh -3%.
`O=C(O)c1cccc(Nc2nc3ccccc3nc2NS(=O)(=O)c2ccc(Br)cc2)c1` gave 12-LOX inh 13µM*.
`Oc1ccc(N=CCCc2ccccc2)cc1` gave 12-LOX inh -1%.
CCC1C(=NO)C(CC)C(c2ccccc2)NC1c1ccccc1 (configuration not stated) was read as 12-LOX inh -2%, p53 reactivator 6%, PINK1 expr mod 4%, CCT modulator -2, S-ASM inh -6% and MmCpn inh 1%.
For COc1cccc(CC(=O)N2CCC3(CC2)NC(=O)N(c2cccc(Cl)c2)N3)c1 the results were 12-LOX inh 1.4µM*.
`CCCCCC1=CCC/C1=N/NC(=S)NCCOC` gave 12-LOX inh 40µM*.
Screening Cc1ccc(CNC(=O)c2ccc(Cn3nc(C)cc3C)o2)cc1 returned 12-LOX inh -11%, p53 reactivator -3%, PINK1 expr mod -1%, CCT modulator -73*, S-ASM inh 3% and MmCpn inh -1%.
N#Cc1ccc2sn(-c3ccccc3)c(=O)c2c1 was read as 12-LOX inh 0.35µM*, PINK1 expr mod 4% and CCT modulator 0.
`Cc1ccccc1-c1nc(Nc2ccncc2)c2ccccc2n1` gave 12-LOX inh 35µM* and PINK1 expr mod 8%.
For CCOC(CNC(=O)CS(=O)Cc1nc(-c2ccccc2)oc1C)OCC (configuration not stated) the results were 12-LOX inh -3%.
`c1ccc(NCC2CCOC2)cc1` (configuration not stated) gave 12-LOX inh -11%.
For Cc1sc2ncnc(Sc3ccccc3C(=O)Nc3ccc(Br)cc3)c2c1C the results were 12-LOX inh 10µM*, p53 reactivator 14%, PINK1 expr mod 0%, CCT modulator -4, S-ASM inh -10% and MmCpn inh inconclusive.
`Cc1ccc(S(=O)(=O)N2CCN(C(=O)c3cc4cc(C)ccc4nc3C)CC2)cc1` gave 12-LOX inh 40µM*.
C[N+](C)(C)CCCC#CC#CCCC[N+](C)(C)C was read as 12-LOX inh 40µM*.
COCCN1C[C@H]2CN(Cc3ccccc3)CCN2C1=O was read as 12-LOX inh 21%[176 µM].
Screening Cc1ncc(CO)c(/C=N/Nc2ccc(C(F)(F)F)cn2)c1O returned 12-LOX inh inconclusive, p53 reactivator inconclusive, PINK1 expr mod 1%, CCT modulator 1, S-ASM inh inactive and MmCpn inh -3%.
Screening CCS(=O)(=O)CCSC(C)C(=O)O (configuration not stated) returned 12-LOX inh 38%.
For Cc1ccc2c(c1)CCCN2C(=O)c1cc(C)c(C)s1 the results were 12-LOX inh -2%, p53 reactivator 11%, PINK1 expr mod 0%, CCT modulator -33*, S-ASM inh -2% and MmCpn inh -8%.
`COc1ccc(NC(=S)NN2C(C)CCCC2C)cc1` (configuration not stated) gave 12-LOX inh inconclusive, p53 reactivator -8%, PINK1 expr mod 0%, CCT modulator -3, S-ASM inh 11% and MmCpn inh 1%.
For CC(=O)c1cccc(NC(=O)CCc2c(C)c3ccc(O)cc3oc2=O)c1 the results were 12-LOX inh -2%.
Screening O=C(NC(=S)NCCC1=CCCCC1)c1ccc(Br)o1 returned 12-LOX inh inconclusive, p53 reactivator 13%, PINK1 expr mod 9%, CCT modulator 0, S-ASM inh -4% and MmCpn inh 0%.
Screening CN1/C(=C/C(=S)NC(=O)C2(C)CC2(Cl)Cl)C(C)(C)c2ccccc21 (configuration not stated) returned 12-LOX inh 22µM*, p53 reactivator 1%, PINK1 expr mod 3%, CCT modulator -1, S-ASM inh -8% and MmCpn inh -3%.
For COc1cccc(CN2CCC3(Cc4ccccc4NC3=O)C2)c1 (configuration not stated) the results were 12-LOX inh 40µM*.
CCNC(=S)N/N=C1\CCCCc2ccccc21 was read as 12-LOX inh inconclusive, p53 reactivator 4%, PINK1 expr mod 0%, CCT modulator 1, S-ASM inh 6% and MmCpn inh 3%.
`CCOc1ccc(S(=O)(=O)N(CC(=O)N/N=C/c2ccc(-c3ccc([N+](=O)[O-])cc3)o2)c2ccccc2)cc1` gave 12-LOX inh 32µM*, p53 reactivator 2%, PINK1 expr mod 7%, CCT modulator -8, S-ASM inh 2% and MmCpn inh 1%.
COc1ccc(C2C(C#N)=C(N)OC3=C2C(=O)CC(C)(C)C3)c2ccccc12 (configuration not stated) was read as 12-LOX inh 7.9µM*.
Screening Cc1ccc(-c2cn(-c3ccccc3)c(=S)[nH]2)cc1C returned 12-LOX inh 35µM*, p53 reactivator inconclusive, PINK1 expr mod 0%, CCT modulator 0, S-ASM inh -4% and MmCpn inh -6%.
`COC(=O)Nc1[nH]ncc1[N+](=O)[O-]` gave 12-LOX inh 35µM*, p53 reactivator 0%, PINK1 expr mod 3%, CCT modulator 2, S-ASM inh 0% and MmCpn inh 0%.
`Cn1nnnc1-c1cccc(NCC(=O)NC2(C#N)CCCCC2)c1` gave 12-LOX inh 5%.
